Screen size: about 310,000 compounds; about 14,000 (4.5%) showed an effect of 50% or more. Effects have a minus sign here. For the sample, strong results were picked, then their nearest neighbours and some compounds at random.
The compounds below were run against human ether-à-go-go-related gene (hERG) potassium channel (human, UniProt Q12809) (assay: primary screen, population patch clamp on CHO cells stably expressing hERG; higher = less effect of the substance).
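Also: peak tail current of the secondary pulse compared with the same well before compound.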

Chain of human ether-à-go-go-related gene (hERG) potassium channel (Q12809 whole entry, looked up): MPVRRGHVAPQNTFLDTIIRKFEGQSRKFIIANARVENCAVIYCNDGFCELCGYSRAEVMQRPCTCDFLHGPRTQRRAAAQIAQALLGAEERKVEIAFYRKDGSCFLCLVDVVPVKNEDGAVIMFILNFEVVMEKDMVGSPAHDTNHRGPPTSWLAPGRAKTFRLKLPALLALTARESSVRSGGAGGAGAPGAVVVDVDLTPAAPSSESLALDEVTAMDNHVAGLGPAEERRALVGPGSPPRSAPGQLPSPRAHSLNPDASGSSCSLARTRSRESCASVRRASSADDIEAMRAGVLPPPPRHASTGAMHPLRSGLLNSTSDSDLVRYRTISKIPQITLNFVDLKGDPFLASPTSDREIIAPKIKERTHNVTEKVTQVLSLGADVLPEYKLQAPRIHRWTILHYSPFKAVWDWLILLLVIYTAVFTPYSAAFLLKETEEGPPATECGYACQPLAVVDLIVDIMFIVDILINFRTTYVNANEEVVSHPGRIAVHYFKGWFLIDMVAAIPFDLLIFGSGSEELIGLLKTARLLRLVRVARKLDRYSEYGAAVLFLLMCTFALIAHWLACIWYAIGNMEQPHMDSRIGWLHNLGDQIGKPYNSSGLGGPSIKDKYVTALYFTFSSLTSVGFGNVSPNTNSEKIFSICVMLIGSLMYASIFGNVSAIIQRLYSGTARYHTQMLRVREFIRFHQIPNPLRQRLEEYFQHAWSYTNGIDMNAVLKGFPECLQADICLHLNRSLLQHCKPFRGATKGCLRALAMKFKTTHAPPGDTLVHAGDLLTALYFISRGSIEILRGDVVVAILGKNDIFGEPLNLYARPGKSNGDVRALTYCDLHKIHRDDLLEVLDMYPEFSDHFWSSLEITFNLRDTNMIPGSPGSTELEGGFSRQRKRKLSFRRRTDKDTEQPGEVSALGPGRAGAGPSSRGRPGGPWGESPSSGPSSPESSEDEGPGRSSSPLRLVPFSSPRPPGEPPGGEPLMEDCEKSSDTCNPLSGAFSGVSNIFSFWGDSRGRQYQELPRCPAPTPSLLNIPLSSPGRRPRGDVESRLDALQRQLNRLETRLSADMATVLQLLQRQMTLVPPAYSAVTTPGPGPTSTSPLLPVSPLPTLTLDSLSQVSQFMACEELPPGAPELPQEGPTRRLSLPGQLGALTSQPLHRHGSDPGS

In order of falling “hERG current change (%, negative = inhibition) at 10uM” value:
1. COc1ccc(CNC(=O)COC(=O)/C=C/c2cccc(Br)c2)cc1OC  30.1%
2. COc1cccc(/C=C/C(=O)OCC(=O)Nc2ccc(Cl)cn2)c1  28.1%
3. CCOC(=O)c1sc2nc(C)nc(Nc3ccc(OC)cc3)c2c1C  24.1%
4. CCCCC1=NN(C(=O)c2ccncc2)C(O)(C(F)(F)F)C1 (stereo not shown)  23.1%
5. CC(C)Cn1c(=S)[nH]c2ccccc2c1=O  22%
6. Clc1ccc(CNc2nnnn2-c2ccccc2)c(Cl)c1  20.7%
7. COC(=O)Cn1c(=NC(=O)c2ccc(Cl)s2)sc2cc(F)ccc21  20%
8. Cc1cc(NC(=O)COc2ccc(F)c(Cl)c2)no1  17.7%
9. COc1ccc(-c2ccc(SCC(=O)NC3CCCCC3)nn2)cc1OC  16.4%
10. O=C1C2=C(CCCC2)C(=O)N1CNc1ccccc1  16.3%
11. Cc1ccccc1OCc1nc2ccccc2c(=O)n1/N=C/c1cn[nH]c1-c1ccc(Br)cc1  15.8%
12. Cc1ccc(S(=O)(=O)c2c(C)nn(C(C)(C)C)c2OC(=O)C(C)(C)C)cc1  15.6%
13. N#CC1(NC(=O)CN2c3cccc4cccc(c34)S2(=O)=O)CCCCC1  14.9%
14. Cc1ccc(C(=O)N2N=C(c3ccccc3O)CC2c2ccccc2)cc1 (stereo not shown)  14.6%
15. Cc1ccc(-n2c(SCC(=O)O)nc3c(sc(=S)n3-c3ccc(C)c(C)c3)c2=O)cc1  14%
16. COc1ccc2c(c1OC)C(=O)N(c1ccc(O)cc1)C2=O  13.4%
17. O=C(COC(=O)CCc1c[nH]c2ccccc12)NCc1ccc2c(c1)OCO2  13.2%
18. Cc1nn(C(C)C(=O)Nc2sc3c(c2C#N)CCCC3)c(C)c1[N+](=O)[O-] (stereo not shown)  12.1%
19. Cc1cc(=O)oc(C)c1C(=O)NCc1ccccc1  11.2%
20. Cc1ncc(CN2CCN(Cc3ccc(F)cc3)C(CCO)C2)s1 (stereo not shown)  9.56%
21. Cc1cc(=O)oc(C)c1C(=O)NCCN(C)Cc1ccccc1  8.33%
22. N#C/C(=C\c1ccc(N2CCCCC2)o1)C(N)=O  7.71%
23. CC(=O)Nc1ccc(C2=NN(c3ccccc3)C(c3cccs3)C2)cc1 (stereo not shown)  7.7%
24. CCN(CC)c1ccc(NC(=O)Nc2cccc3ccccc23)cc1  7.7%
25. Cc1cc(=O)oc(C)c1C(=O)NCCc1ccccc1  7.49%
26. COc1cc(OC)cc(C(=O)NCCCNC(=O)c2cccnc2)c1  7.43%
27. Cc1ccc(C(=O)Nc2nnc(SCC(=O)N3CCCc4ccccc43)s2)cc1  7.27%
28. CCCNC(=O)NCCc1ccncc1  7.09%
29. COc1ccc(N2C(=O)CC(Nc3cccc(C(C)=O)c3)C2=O)cc1OC (stereo not shown)  7.07%
30. O=C(CCCN1C(=O)c2ccccc2C1=O)NCc1ccco1  6.15%
31. O=S(=O)(N1CCOCC1)N1CCCN(S(=O)(=O)N2CCOCC2)CC1  5.76%
32. C/C(N)=C(/C#N)C(=O)COC(=O)[C@@H](NC(=O)c1ccccc1Cl)C(C)C  4.16%
33. Cc1cc(=O)oc(C)c1C(=O)NCCNC(=O)c1c(C)cc(=O)oc1C  3.85%
34. CC(=O)c1ccc(N2CCN(C(=O)CCS(=O)(=O)c3ccc4c(c3)CCN4C(C)=O)CC2)cc1  3.77%
35. COc1ccc(S(=O)(=O)N2CCOC2CNC(=O)C(=O)NCc2ccncc2)cc1 (stereo not shown)  3.26%
36. Cc1ccc(C(=O)N2CCOCC2)cc1Cl  2.91%
37. CCn1c(SCc2ccccc2)nc2ccccc2c1=O  2.76%
38. O=[N+]([O-])c1cccc(S(=O)(=O)N2CCC(c3nc(-c4ccncc4)no3)CC2)c1  1.54%
39. O=C(COC(=O)c1ccccc1F)NC(=O)NC1CCCC1  1.24%
40. Cc1ccc(NS(=O)(=O)c2ccc(C(=O)NNC(=O)c3ccccc3O)cc2)cc1  0.906%
41. COc1ccc(CN2CCN(CC3CC3)CC2CCO)c(C)c1C (stereo not shown)  -0.714%
42. COc1ccc(-c2csc3ncn(Cc4ccccc4)c(=O)c23)cc1  -0.922%
43. Cc1ccc(OCC(=O)NC(C)c2ccccc2)cc1 (stereo not shown)  -1.19%
44. CCN(CC)c1nc(C)nc2c1sc(=S)n2C  -1.82%
45. Cc1c(NC(=O)C(C)OC(=O)c2ccc(Cl)nc2)c(=O)n(-c2ccccc2)n1C (stereo not shown)  -2.18%
46. O=S(=O)(Nc1cccnc1)c1cccc(C(F)(F)F)c1  -2.26%
47. COc1ccc(N2CCN(CC(=O)N3N=CCC3c3ccccc3)CC2)cc1 (stereo not shown)  -2.49%
48. COc1ccccc1CNC(=O)C1CCN(S(=O)(=O)c2cccc([N+](=O)[O-])c2)CC1  -3.34%
49. COc1cc2ccccc2cc1C(=O)NCCCN1CCOCC1  -5.9%
50. CCC(C(=O)N1CCN(c2ccccn2)CC1)n1nc(C)n2c(cc3occc32)c1=O (stereo not shown)  -5.95%
51. CCCNC(=O)c1c(C)cc(=O)oc1C  -6.11%
52. O=C(CCS(=O)(=O)c1ccc(Cl)cc1)Nc1ccc(N2CCOCC2)cc1  -6.95%
53. CC(NC(=O)Cc1ccc(NS(=O)(=O)c2cccc(C(F)(F)F)c2)cc1)c1ccccn1 (stereo not shown)  -7.55%
54. Cc1ccc(-n2nc3c(c2NC(=O)c2ccco2)CS(=O)C3)cc1 (stereo not shown)  -8.69%
55. COc1ccc(-c2nnc(SCC(=O)NC3CCCCC3)o2)cc1OC  -9.47%
56. Cc1cc(C)n(-c2ccc(C(=O)OCC(=O)Nc3ccc([N+](=O)[O-])cc3)cc2)n1  -10.6%
57. COc1ccc(NC(=O)CSc2nc(=O)n(CCN(C)C)c3c2CCCC3)cc1OC  -11.5%
58. CN(C)CCn1c2c(c(SCC(=O)Nc3ccc4c(c3)OCCO4)nc1=O)CCCC2  -14.8%
59. O=C(/C=C/c1ccccc1Cl)NCCCn1ccnc1  -17%
60. COc1ccccc1-c1nnc(NC(=O)c2ccc(S(=O)(=O)N3CCCC3)cc2)o1  -17.3%
61. CCN(CCCNC(=O)c1[nH]c(C)c(C(C)=O)c1C)c1cccc(C)c1  -18.2%
62. O=C(c1cn(-c2ccccc2)nc1-c1ccc(Cl)s1)N1CCOCC1  -20.9%
63. COc1ccccc1C(=O)COC(=O)CCNS(=O)(=O)c1ccc(C)c(C)c1  -21.9%
64. O=C1CC(N(Cc2cccs2)C(=O)Nc2ccccc2)C(=O)N1c1ccc(Cl)cc1 (stereo not shown)  -22.6%
65. COc1ccccc1-c1ccc(SCC(=O)NC2CCCC2)nn1  -24.5%
66. CN(C)CCn1c2c(c(SCC(=O)Nc3ccccc3)nc1=O)CCCC2  -26.7%
67. COc1ccccc1-c1nnc(SCC(=O)NC2CCCCC2)o1  -27.4%
68. C=CCn1c(N2CCN(c3ccc(OC)cc3)CC2)nc2c1c(=O)n(C)c(=O)n2C  -32.1%
69. CC(C)CCN1CCN(Cc2cccn2-c2cccnc2)CC1CCO (stereo not shown)  -32.5%
70. C/C(=N\NC(=S)NC1CCCCC1)c1c(F)cccc1F  -35%
71. COc1ccccc1-c1nnc(C2CCN(S(=O)(=O)c3ccccc3[N+](=O)[O-])CC2)o1  -45.2%
72. CCn1nc(C)c(CN2CCN(Cc3ccc(OC)c(C)c3C)C(CCO)C2)c1C (stereo not shown)  -45.8%
73. COc1cccc(NC(=O)CSc2nc(=O)n(CCN(C)C)c3c2CCCC3)c1  -49.9%
74. CCN(CCCNC(=O)c1c(C)cc(=O)oc1C)c1ccccc1  -52.7%
75. CN(Cc1cccnc1)C(=O)Cc1ccc(NS(=O)(=O)c2cccc(C(F)(F)F)c2)cc1  -57.6%
76. COc1ccccc1-c1nnc(C2CCN(S(=O)(=O)c3cccc([N+](=O)[O-])c3)CC2)o1  -57.6%
77. Cc1ccc(NC(=O)CSc2nc(=O)n(CCN(C)C)c3c2CCCC3)cc1Cl  -59.8%
78. COc1ccc(OC)c(-c2nnc(SCC(=O)NC3CCCCC3)o2)c1  -59.8%
79. OCCC1CN(Cc2cccn2-c2ncccn2)CCN1Cc1ccccc1 (stereo not shown)  -64.2%
80. CCCCN(CCCNC(=O)c1c(C)cc(=O)oc1C)c1ccccc1  -64.4%
81. OCCC1CN(Cc2cccn2-c2cccnc2)CCN1CCc1ccccc1 (stereo not shown)  -65.2%
82. CCN(CCCNC(=O)c1c(C)cc(=O)oc1C)c1cccc(C)c1  -65.3%
83. OCCC1CN(Cc2cccn2-c2ncccn2)CCN1CCc1ccccc1 (stereo not shown)  -68.2%
84. CN(C)CCn1c2c(c(SCC(=O)Nc3cccc(C(F)(F)F)c3)nc1=O)CCCC2  -68.8%
85. COc1ccccc1-c1ccc(SCC(=O)NC2CCCCC2)nn1  -72%
86. OCCC1CN(Cc2cccn2-c2ncccn2)CCN1Cc1ccc(F)cc1 (stereo not shown)  -73.7%
87. COc1ccccc1-c1nnc(C2CCN(S(=O)(=O)c3ccc([N+](=O)[O-])cc3)CC2)o1  -74.6%
88. COc1ccc(CN2CCN(Cc3cccn3-c3ncccn3)CC2CCO)c(C)c1C (stereo not shown)  -81.6%
